# Compound activity as filed in PubChem.
# Shown are actives, neighbours in structure and some others; about 2% of the full set was active somewhere.
# ABHD5 PLIN5 PPI = ABHD5-PLIN5 interaction inhibitors, primary screen, cell lysate, split luciferase complementation, luminescence. Perilipin-5 (Homo sapiens) + 1-acylglycerol-3-phosphate O-acyltransferase ABHD5 (Homo …. Split G. princeps luciferase complementation, 4 h. inhibition, % at 4 µM. actives 0.78% (n = 360,000). AID 602281, 2012;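 active = inhibition above the mean inhibition across every tested compound plus 3 SD, cut at about 22% in these data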;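 note: 0% = DMSO only wells and the 100% control is not disclosed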
# B2AR ag = beta2AR agonists driving receptor internalization, primary screen, cell-based, FAP fluorogen, flow cytometry. response, % (test concentration not listed). actives 0.43% (n = 340,000). Am2.2-beta2AR cells. Beta-2 adrenergic receptor (Homo sapiens), P07550. AID 504454, 2011;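 active = response above a set limit, near 3 SD of response in nonfluorescent compounds, cut at about 42% in these data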
# Target sequence (P07550 whole entry, looked up): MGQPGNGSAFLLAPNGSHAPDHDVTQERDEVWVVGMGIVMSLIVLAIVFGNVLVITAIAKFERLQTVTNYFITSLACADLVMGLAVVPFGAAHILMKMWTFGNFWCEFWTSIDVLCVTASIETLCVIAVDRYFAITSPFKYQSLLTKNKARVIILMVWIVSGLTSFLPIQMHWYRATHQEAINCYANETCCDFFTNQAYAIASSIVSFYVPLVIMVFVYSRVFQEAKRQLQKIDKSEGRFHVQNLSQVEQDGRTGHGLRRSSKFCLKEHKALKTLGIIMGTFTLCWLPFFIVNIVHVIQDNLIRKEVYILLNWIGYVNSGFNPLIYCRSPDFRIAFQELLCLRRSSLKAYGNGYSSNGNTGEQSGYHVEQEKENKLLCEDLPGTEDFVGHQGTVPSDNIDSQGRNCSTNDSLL
# Exocytosis inh = LAMP-1 surface exposure blockers, TALL-104 cells – cell-based, flow cytometry, MLPCN library, primary screen; inhibition, % at 10 µM; actives 0.66% (n = 360,000); TALL-104 LAMP-1 surface exposure; cells stimulated with thapsigargin and PMA;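 active = inhibition above about 55%, limit read from the data; inconclusive = no clear call, values can overlap the other calls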
# NOD2-RIPK2 inh = NOD2-RIPK2 binding disruptors in cells, primary screen, fluorescence, CHO cells, BLA complementation; inhibition, % at 4.98 µM; Receptor-interacting serine/threonine-protein kinase 2 (Homo sapiens), O43353; actives 0.38% (n = 360,000); CCF4 ratio; in the data active = inhibition above about 21%;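 note: 0% = vehicle only and 100% = reference blocker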
# TLR9-MyD88 inh = inhibitors of TLR9-MyD88 association in cells, primary screen, cell-based, CHO, BLA complementation, fluorescence | CCF4 FRET ratio | inhibition, % at 4.98 µM | actives 0.21% (n = 340,000) | AID 504734, 2011;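 active = inhibition above the mean over all tested compounds plus 3 SD, cut at about 21% in these data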;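 note: 0% = DMSO only wells and 100% = clavulanate BLA inhibitor control wells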
# TLR4 MyD88 comp = inhibitors of TLR4-MyD88 association in cells, primary screen, cell-based, HeLa CL3-4, BLA complementation, FRET ratio; actives 0.18% (n = 200,000); HeLa CL3-4 TLR4/MyD88 BLA complementation; inhibition, % at 8.4 µM; in the data active = inhibition above about 25%;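 note: 0% = vehicle and 100% = reference inhibitor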
# Beta2AR ag CP1 = beta2AR agonists via receptor internalization, confirmation, cell-based, FAP fluorogen, flow cytometry, single point, cherry pick 1; percent response (surface receptor), % at 10 µM; shares compounds with B2AR ag; AID 540358, 2011; Am2.2-beta2AR cells, FAP surface receptor; active compounds read low; actives 25% (n = 1,100);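 active = surface receptor percent response at or below 58%, roughly 3 SD from nonfluorescent compounds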
# FAP fluor counter = fluorescence artifact in beta-2AR agonist FAP counterscreen; shares compounds with B2AR ag; Am2.2 cells, FAP fluorogen flow cytometry; active compounds read low; calls only at 10 µM; 1,100 tested, under 10 active;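 active = percent response below a set limit in fluorescence channel 1 and below 50% in channel 8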
# An asterisk follows results filed as active; i = inactive; u = inconclusive; x = not tested or not shown; ! = not confirmed by another sample.
SMILES,ABHD5 PLIN5 PPI,B2AR ag,Exocytosis inh,NOD2-RIPK2 inh,TLR9-MyD88 inh,TLR4 MyD88 comp,Beta2AR ag CP1,FAP fluor counter
CCC(CC)C(=O)Nc1cc(OC)c(OC)cc1C(=O)O,2.8,92.4*,-1.6,-7.0,-0.4,-10.1,98.6,i
CCOC(=O)[C@]12CCCC=C1N(CCC1=CCCCC1)C(=O)[C@H](CC(=O)NCCCN1CCCC1=O)C2,4.4,x,-6.5,0.9,x,x,x,x
CC(C)(C)n1nnnc1C(c1ccccc1)N1CCN(c2ccc(C(F)(F)F)cn2)CC1 (configuration not stated),-1.4,x,6.6,0.8,x,x,x,x
CCS(=O)(=O)c1ncc(Cl)c(C(=O)Nc2ccc(S(=O)(=O)N3CCCC(C)C3)cc2)n1 (configuration not stated),13.3,46.7*,13.6,13.5,1.8,x,69.0,i
Cc1ccc(S(=O)(=O)N2CCC(C(=O)Nc3nnc(-c4ccc(F)cc4)s3)CC2)cc1,-6.4,65.4*,-2.2,-4.3,0.7,-6.6,102.1,i
Cc1cccc(C(=O)Nc2ccc(C(=O)N/N=C/c3cccnc3)cc2)c1,-2.2,0.5,-1.1,3.6,4.1,x,x,x
CCOC(=O)Cn1nnnc1CN(Cc1ccc(OC)cc1)Cc1cc2cc(CC)ccc2[nH]c1=O,-10.8,85.9*,-3.7,-3.3,3.4,-7.5,102.7,i
Fc1ccc([C@@H]2CCNC[C@H]2COc2ccc3c(c2)OCO3)cc1,4.2,44.5*!,3.0,-3.8,-5.4,x,93.8,i
CC(C)(C(=O)O)c1ccc(C(O)CCCN2CCC(C(O)(c3ccccc3)c3ccccc3)CC2)cc1 (configuration not stated),4.2,-3.1,x,-11.8,-3.2,x,81.6,i
COc1ccc(C(CC(=O)O)c2ccc3c(c2)OCO3)cc1 (configuration not stated),-2.2,-0.7,-3.7,-2.6,6.3,x,x,x
CCc1ccc(C(=O)Nc2ccc(S(=O)(=O)Nc3nc(C)cc(C)n3)cc2)o1,14.2,54.0*,u,-15.0,3.0,-0.8,105.1,i
COc1ccc(CNCCC(c2ccccc2)c2ccc3c(c2)OCO3)cc1 (configuration not stated),17.7,20.6,5.9,1.8,-3.7,2.8,82.2,i
OCc1ccccc1N=c1ssnc1Cl,x,x,x,x,x,13.3,x,x
CCOc1cccc(C(=O)Nc2ccc3oc(-c4cccnc4)nc3c2)c1,2.4,7.1,3.0,11.7,-3.9,x,103.0,i
CCSC1OC(C(COC(C)=O)OC(C)=O)C(OC(C)=O)C1NC(C)=S (configuration not stated),-5.9,-1.9,2.0,-5.5,-0.8,x,x,x
COc1ccccc1C(CCNCc1ccccc1)c1ccc(OC(C)C)cc1 (configuration not stated),1.6,25.4,54.9,3.3,-4.8,x,111.2,i
O=C(CCn1c(=O)[nH]c2ccsc2c1=O)N1CCc2ccccc2C1,3.2,-27.6,-0.2,3.7,-3.6,4.9,149.8,i
CN[C@H]1CC[C@@H](c2ccc(Cl)c(Cl)c2)c2ccccc21,11.3,50.3*!,x,2.2,-5.9,x,81.1,i
Cc1ccc(Cc2nc3ccccc3n2C(CCc2ccccc2)c2nc3ccccc3[nH]2)cc1 (configuration not stated),-12.3,x,7.2,-5.0,x,x,x,x
C/C(=N\Nc1ccc(Cl)c(C(=O)O)c1)c1ccccn1,-2.5,-0.5,-7.4,-5.4,-5.8,x,x,x
COc1ccc(C(c2nnnn2C(C)(C)C)N2CCN(c3nc4ccccc4s3)CC2)cc1OC (configuration not stated),-5.2,9.8,2.0,-8.8,3.8,5.9,x,x
CCCCOn1c(C)c(C(=O)OCC)c2c3no[n+]([O-])c3ccc21,0.4,-13.6,4.4,-1.3,0.1,-5.6,x,x
COc1ccc(C(=O)NCC(=O)N/N=C/C=C/c2ccccc2)cc1OC,1.6,-1.2,-0.9,-7.4,3.0,-8.4,x,x
CC1=NN(C(N)=S)C(=O)C1N=Nc1ccc(F)cc1 (configuration not stated),7.3,-1.6,-0.6,0.4,-12.3,x,48.8*,i
CC(=O)N1c2ccc(S(=O)(=O)NCC3CCC(C(=O)NCc4ccccc4)CC3)cc2CC1C (configuration not stated),-9.4,0.0,3.5,7.3,-3.1,x,x,x
SMILES,ABHD5 PLIN5 PPI,B2AR ag,Exocytosis inh,NOD2-RIPK2 inh,TLR9-MyD88 inh,TLR4 MyD88 comp,Beta2AR ag CP1,FAP fluor counter
c1cncc(CNc2nc(-c3cccnc3)nc3ccccc23)c1,3.6,-13.5,1.4,-14.0,-2.2,x,165.8,i
Cn1nc(C(F)(F)F)c2cc(C(=O)Nc3ccc(F)cc3)sc21,2.4,5.5,11.6,-8.8,2.8,x,x,x
COCc1c(C(=O)NCCc2ccc(OC(F)F)cc2)oc2ccccc12,-9.6,-5.5,-11.5,0.0,1.4,x,x,x
O=Cc1cc(N=Nc2cccc(C(=O)O)c2)ccc1O,4.6,3.8,52.0,-8.7,-5.8,-8.4,x,x
CC(C)(C)c1ccc(C(=O)N2CCC2(C)C(=O)NCCC#N)cc1 (configuration not stated),-2.5,x,-1.9,3.9,x,x,x,x
CN(C)c1ccc(CNCCC(Cc2ccccc2)c2ccco2)cc1 (configuration not stated),12.4,6.6,45.0,-6.0,-6.3,x,x,x
CC1C(=O)N(Cc2cn(CCC3OCCO3)nn2)CCS(=O)(=O)N1Cc1ccc(-c2ccc(Cl)c(Cl)c2)cc1 (configuration not stated),12.8,x,15.9,2.5,-4.5,x,x,x
Cc1ccc(NC(=O)CSc2nnc(-c3cnccn3)n2Cc2ccco2)cc1,8.2,4.2,-6.6,-9.0,3.4,4.5,x,x
CCOC(=O)c1ccc(NC(=O)Cc2coc3cc4c(cc23)CCC4)cc1,-10.8,68.7*,-1.9,-5.3,-5.7,1.3,45.1*,i
C=CCn1c(CCNC(=O)c2cccs2)nnc1SCC(=O)c1ccc(Cl)cc1,4.7,90.1*,1.9,-8.0,4.9,-5.5,31.1*,i
COc1ccccc1CNC(=O)CCn1c(=O)[nH]c2ccsc2c1=O,4.7,2.0,-0.9,-5.2,2.0,7.3,53.8*!,i
CCN(CC)C(=O)CSc1nc(-c2ccccc2)cc(=O)[nH]1,-1.3,-2.2,5.5,-9.0,6.4,-6.5,120.0,i
O=C(N[C@@H]1CC[C@@H](CCNS(=O)(=O)c2ccc(Cl)cc2)O[C@@H]1CO)c1cccnc1,0.8,x,-0.4,-3.9,x,x,x,x
